Results published in PubChem BioAssay AID1159606 (Sanford-Burnham Center for Chemical Genomics, 2016).
Values joined by “and” are separate entries in the source; they are usually repeats but may differ in a detail not shown here. Equal values may be shown once. The campaign covered roughly 360,000 compounds. About 7,300 (2%) were called active. The sample holds actives, similar compounds and a random draw of the others, so the mix is not that of the screen. No stated cut-off is given here; in the data, active means inhibition above about 50%; inactive means the rest.

test: blockers of TWEAK-induced Fn14 reporter activity – luciferase reporter cells, uHTS, primary screen (AID 1159606); conditions: TWEAK-stimulated Fn14 reporter cells, luciferase luminescence, 8 h; at 10 µM; active compounds read high

Row | SMILES | inhibition
1 | CC(NS(=O)(=O)c1ccc(Cl)cc1)C(=O)Nc1ccc2c(c1)OCCO2 (stereo not given) | 32.7% (inactive)
2 | NC(=NC(=O)c1ccccc1)N1CCOCC1 | -6.39% (inactive)
3 | C=CCSc1nc2c(c(=O)[nH]1)C(C(C)C)C(C#N)=C(N)O2 (stereo not given) | -24.9% (inactive)
4 | CN(C(=O)c1ccccn1)c1nnc(-c2ccccn2)s1 | -1.91% (inactive)
5 | N#Cc1ccsc1NC(=O)CN1CCCCC1 | -0.37% (inactive)
6 | NC(N)=Nc1nc(-c2ccccc2)c2cc(Cl)ccc2n1 | -9.76% (inactive)
7 | O=C(NCC1CCCO1)c1cc2c([nH]c3ccccc32)c(-c2ccc(F)cc2)n1 (stereo not given) | 51% (active)
8 | O=C(OCC(=O)N1CCN(C(=O)c2ccco2)CC1)c1cccc(O)c1 | -18.9% (inactive)
9 | Cc1cccc(C)c1NC(=O)CN1CCN(c2ccc(F)cc2)CC1 | 0% (inactive)
10 | NC(=O)[C@H]1CC2(CC(c3cccc(NC(=O)[C@H]4CCC(=O)N4)c3)=NO2)CN1C(=O)c1ccccc1C(=O)c1ccccc1 (stereo not given in full) | -12.2% (inactive)
11 | O=C(/C=C/Sc1ncn[nH]1)c1ccc(Cl)cc1 | 46.2% (inactive)
12 | O=C(O)C(F)(F)C(NCc1ccccc1)c1ccccc1 (stereo not given) | -8.01% (inactive)
13 | CCOc1c2ccc(C(=O)NCc3ccc4c(c3)OCO4)cc2nn1C | -1.73% (inactive)
14 | O=[N+]([O-])c1ccc(O)c(/C=N/Nc2ccccc2[N+](=O)[O-])c1 | 71.5% (active)
15 | O=c1oc2ccccc2cc1-c1csc(Nc2ccc(O)cc2)n1 | 82.7% (active)
16 | O=C(NNc1ccccc1Cl)C(O)(c1cccc(C(F)(F)F)c1)c1cccc(C(F)(F)F)c1 | 74.5% (active)
17 | CNC[C@H]1OCc2cnnn2CCCC(=O)N([C@H](C)CO)C[C@@H]1C | -13.2% (inactive)
18 | COc1ccc(N2CCN(C(=O)C3CCN(S(=O)(=O)c4ccc(C)cc4)CC3)CC2)cc1 | -13.2% (inactive)
19 | Cc1cccc(OCC(=O)NCC(=O)N/N=C/c2ccc(N(C)C)cc2)c1 | -4.48% (inactive)
20 | CC1(C(=O)NS(=O)(=O)c2ccc(C#N)cc2)CCN1C(=O)c1ccc(C2CCCCC2)cc1 (stereo not given) | 24.4% (inactive)
21 | COc1ccc(N(CCC(=O)NCCc2ccccc2)S(=O)(=O)c2ccc(C)cc2C)cc1 | -9.44% (inactive)
22 | CC(C)(C)C1C/C(=C/c2ccco2)C(=O)/C(=C/c2ccco2)C1 (stereo not given) | 9.75% (inactive)

Row | SMILES | inhibition
23 | Cc1cccc(C(=O)Nc2nnc(S(=O)(=O)N3CCCCCC3)s2)c1 | -46.1% (inactive)
24 | CC(NC(=O)CCC(=O)N1CCN(S(=O)(=O)c2ccc(Cl)cc2)CC1)c1ccccc1 (stereo not given) | 4.74% (inactive)
25 | Cc1ccc(S(=O)(=O)c2nc(NCCCn3ccnc3)sc2Cl)cc1 | 80.5% (active)
26 | COc1ccc(CN2C(=O)C(CC(=O)NCCN3CCOCC3)CC(C(=O)N(C(C)C)C(C)C)=C2C)cc1 (stereo not given) | 14.2% (inactive)
27 | O=C1NC[C@@H](CCCCN2CCN(CCc3ccc(O)cc3)C(=O)C2=O)N(CC2CCCCC2)C1=O | 10.2% (inactive)
28 | O=C1NC[C@H](Cc2ccc(O)cc2)N(C[C@H]2CCCN2C[C@H](Cc2ccccc2)N2C[C@H](Cc3ccccc3)N(CCc3ccccc3)C(=O)C2=O)C1=O | -7.56% (inactive)
29 | CC(=O)c1cnn(-c2cc(Oc3ccc(F)cc3)ncn2)c1C | 8.07% (inactive)
30 | O=c1cc(N2CCCCC2)c(-c2ccccc2)nn1Cc1cccc(F)c1 | -1.41% (inactive)
31 | CCCCN(C(=O)C1=NN(c2cc(C)ccc2C)C(=O)CC1)c1c(N)n(CCC)c(=O)[nH]c1=O | 4.67% (inactive)
32 | Cc1c(Cl)cccc1NC(=O)Nc1ccc(C(=O)N2CCCC2)cc1 | 5.68% (inactive)
33 | O=c1ccc2c(-c3ccccc3S(=O)(=O)O)c3ccc(O)c(O)c3oc-2c1O | 78% (active)
34 | COc1ccc(CCNC(=O)C2CCCN(Cc3nc(-c4cccc(Cl)c4)oc3C)C2)cc1OC (stereo not given) | 25.8% (inactive)
35 | CCCc1cc(C(=O)Nc2ccc(C(=O)OC)cc2)cs1 | -11.7% (inactive)
36 | Cc1c(CCC(=O)O)c(=O)oc2c(C)c(OCc3ccccc3Cl)ccc12 | 55.7% (active)
37 | CCCN(CC(=O)Nc1ccc(OC)c(OC)c1)CC(=O)Nc1ccc(F)c(F)c1F | -5.89% (inactive)
38 | O=C(O)CCn1cc(/C=C/C(=O)c2ccc(Cl)cc2)c(-c2cccc(Br)c2)n1 | 66% (active)
39 | Cc1cccc(CN2CCN(C3CN(Cc4ccccc4)S(=O)(=O)C3)CC2)c1 (stereo not given) | -19.1% (inactive)
40 | NS(=O)(=O)c1ccc(NC(=O)COC(=O)c2ccco2)cc1 | -4.93% (inactive)
41 | CC(=O)c1cccc(NC(=S)N2CCN(S(C)(=O)=O)CC2)c1 | -22.1% (inactive)
42 | CC(C)C[C@@H]1COc2cc(N3CCC[C@@H]3CO)ccc2S(=O)(=O)N1 | 15.8% (inactive)
43 | Cc1ccc(C)c(NC(=O)CSc2nc3c(oc4ccccc43)c(=O)n2-c2ccccc2)c1 | 25.1% (inactive)
44 | CCOC(=O)C(=Cc1ccccc1)C(=O)c1ccccc1 | 98.4% (active)

Row | SMILES | inhibition
45 | CCc1ccc2c(c1)NC(=O)C2(C)Cc1ccc(OC(F)(F)F)cc1 (stereo not given) | 8.25% (inactive)
46 | O=C(CSc1nc2ccccc2c(=O)n1Cc1ccc(F)cc1)NCC1CCCO1 (stereo not given) | -1.57% (inactive)
47 | CO/N=C(\C(=O)N[C@@H]1C(=O)N2C(C(=O)O)=C(COC(C)=O)CS[C@H]12)c1csc(N)n1 (stereo in doubt) | 15% (inactive) and 5.82% (inactive) and -5.11% (inactive)
48 | Cn1ncc([N+](=O)[O-])c1C(=O)Nc1cc(Cl)ccc1Cl | -23.8% (inactive)
49 | CCC1CCCCN1C(=O)Nc1cccc(NC(=O)N2CCCCC2CC)c1 (stereo not given) | -4.07% (inactive)
50 | O=C1c2ccncc2C(=O)N1C1CCCCC1 | -3.74% (inactive)
51 | COc1ccc(N/C=C(\C2OC(=O)c3ccccc32)[N+](=O)[O-])cc1 (stereo not given) | 9.49% (inactive)
52 | Cc1cc(Cl)ccc1NNC(=O)c1snnc1C | 78.6% (active)
53 | CCOc1ccccc1Oc1cn[nH]c1-c1ccc(OC)cc1O | 33.5% (inactive)
54 | Cc1ccc(C2=NN(C(=O)CSc3nc(N)cc(N)n3)C(c3ccco3)C2)cc1 (stereo not given) | 9.43% (inactive)
55 | O=C(N/N=C/c1cc(Br)c(O)c([N+](=O)[O-])c1)C(O)(c1ccccc1)c1ccccc1 | -0.77% (inactive)
56 | CC(=O)Cn1cnc2c(cnn2-c2ccccc2)c1=O | 4.23% (inactive)
57 | Cc1ccc(C2=NN(C(=O)COc3ncnc4ccccc34)C(c3ccco3)C2)cc1 (stereo not given) | -54.3% (inactive)
58 | Cc1ccccc1S(=O)(=O)NC(=O)C1(C)CCN1C(=O)C1(c2ccccc2)CCCC1 (stereo not given) | 0.78% (inactive)
59 | COc1ccc(OC)c(/C(C)=N\NC(=O)c2cc3cc(Cl)ccc3n2C)c1 | 5.37% (inactive)
60 | O=C(NCc1ccc(F)cc1F)[C@@H]1CCCN1C(=O)[C@@H]1CCCN1C(=O)c1cccc(Cl)c1 | 22.6% (inactive)
61 | Cc1ccc(NC(=O)Nc2nnc(-c3ccncc3)s2)cc1 | 54.9% (active)
62 | COc1ccc(/C=C2/SC(=O)N(CCCCCC(=O)Nc3ccccc3C(=O)O)C2=S)cc1 | 40.8% (inactive)
63 | O=[N+]([O-])c1ccc(F)cc1Oc1nc(-c2cccnc2)nc2ccccc12 | 55.1% (active)
64 | O=C(CCl)Nc1ccc(Sc2ccc(NC(=O)CCl)cc2)cc1 | -24.1% (inactive)
65 | S=c1[nH]nc(/C=C/c2ccccc2)o1 | 9.4% (inactive)
66 | O=c1c2cc(Br)ccc2nc(-c2cccc(Cl)c2)n1O | 12.1% (inactive)

Row | SMILES | inhibition
67 | COc1cccc(-n2c(=S)[nH]c3c(oc4ccccc43)c2=O)c1 | 22.3% (inactive)
68 | CC1CCCCC1NC(=O)COc1ccc(C#N)cc1 (stereo not given) | 2.53% (inactive)
69 | Cc1ccc2c(c1)N(CC(=O)N1CCC(O)CC1)C(=O)CO2 | 33.3% (inactive)
70 | Cc1nc(NC(=O)c2ccc3c(c2)OCCO3)ccc1Br | 30.4% (inactive)
71 | CC(C)CCNC(=O)c1ccc2c(Cl)c3c(nc2c1)CCC3 | 58.4% (active)
72 | NC(=O)C1CC(=O)N(c2ccc(OCC(=O)NCc3ccccc3)cc2)C1 (stereo not given) | 32.7% (inactive)
73 | CCc1cccc(C)c1N(C(=O)Cn1c(CO)nc2ccccc21)C(C)COC (stereo not given) | -17.5% (inactive)
74 | COc1ccc(Br)c2c1C(=O)CC2 | 22.5% (inactive)
75 | CC(=O)c1cccc(NC(=O)C2CCN(C(=O)c3ccccc3Cl)CC2)c1 | -5.45% (inactive)
76 | Cc1ccnc(N2C(=O)c3ccccc3C2Nc2ccc3c(c2)OCCO3)c1 (stereo not given) | 61.2% (active)
77 | O=S(=O)(c1ccc(F)cc1)N1CCN=C1SCc1cccc(F)c1 | -11.2% (inactive)
78 | CSc1ncnc2c1ncn2CC(=O)C1CCC2C3CCC4=CC(=O)CCC4(C)C3CCC12C (stereo not given) | 105% (active)
79 | O=c1[nH][nH]c2c1[C@H](c1ccc(Cl)cc1)O[C@H](CCc1ccccc1)C2 | 9.82% (inactive)
80 | C=CC1=C(C(=O)O)N2C(=O)[C@@H](NC(=O)/C(=N/OCC(=O)O)c3csc(N)n3)[C@H]2SC1 | 75.2% (active)
81 | CCCCCc1c(-c2cccc(Br)c2)ncn1CCc1ccccc1OC | -2.04% (inactive)
82 | CC(=O)c1ccc(OCCCC(=O)Nc2ccc(C)c(S(=O)(=O)N3CCOCC3)c2)cc1 | -0.59% (inactive)
83 | COc1ccc(CNC(=O)c2cc(C(=O)C3CC3)c[nH]2)cc1 | -10.9% (inactive)
84 | COc1ccccc1/C=C/C(=O)NC1CC2CCC1C2 (stereo not given) | -13.3% (inactive)
85 | Cc1ccccc1Cn1nc(C)c(NC(=O)C(F)(F)F)c1C | -0.38% (inactive)
